Shown are actives, neighbours in structure and some others; about 12% of the full set was active somewhere.
L3MBTL1 inh: qHTS Assay for the Inhibitors of L3MBTL1; Lethal(3)malignant brain tumor-like protein 1 (Homo sapiens), Q9Y468; AlphaScreen L3MBTL1–H3K9me1 peptide binding; Potency, µM (highest dose often 57.1 µM), hits mostly inhibitors; 230,000 compounds, 0.66% hits; also: nearly all actives have a fitted effect of over 60% in size
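L3MBTL1 (50 nM) pre-complexed 30 min with biotinylated H3(1-15)K9me1 peptide (75 nM), then compounds added for 30 min at room temperature; AlphaScreen streptavidin donor/nickel chelate acceptor beads (10 ug/mL final) read after 30 min dark incubation.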
G9a block: qHTS Assay for Inhibitors of Histone Lysine Methyltransferase G9a | Histone-lysine N-methyltransferase EHMT2 (Homo sapiens), Q96KQ7 | G9a H3K9 monomethylation, AlphaScreen, 2 h | Potency, µM (series often up to 102 µM), hits mostly inhibitors | 350,000 compounds, 8.8% hits; also: nearly all actives have a fitted effect of over 75% in size
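Signal arises when biotinylated H3K9 peptide, once monomethylated, bridges streptavidin donor and antibody-captured acceptor beads. Enzyme at 20 nM was preincubated 15 min with test compounds; peptide 500 nM and SAM 20 uM then reacted for 2 h.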
Sfp PPTase inh: qHTS Assay for Inhibitors of Bacillus subtilis Sfp phosphopantetheinyl transferase (PPTase). 310,000 compounds, 3.5% hits. Biochemical Sfp PPTase activity, qHTS. AID 1490, 2009. 4'-phosphopantetheinyl transferase ffp (Bacillus subtilis), Q9F4F7. Potency, µM, hits mostly inhibitors;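 also: the enzyme is Sfp with the accession as filed and its product quenches rhodamine fluorescence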
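Fluorescence-quenching assay: 15 nM Sfp-PPTase preincubated 15 min at room temperature with compound, then 5 uM rhodamine-CoA and 12.5 uM BHQ-2-labelled YbbR peptide added. Fluorescence (ex 525/em 598 nm) read at start and after 30 min; difference gives rate.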
JMJD2A Tudor: qHTS Assay for Inhibitors of JMJD2A-Tudor Domain. AlphaScreen JMJD2A-Tudor / H3K4me3 peptide binding. Potency, µM (series often up to 114 µM), most hits filed as inhibitors. 390,000 compounds, 4.4% hits; also: nearly all actives have a fitted effect of over 50% in size
HP1b chromo inh: HTS for Inhibitors of HP1-beta Chromodomain Interactions with Methylated Histone Tails | Chromobox protein homolog 1 (Homo sapiens), P83916 | Potency, µM (doses to about 114 µM), actives largely listed as inhibitors | AlphaScreen HP1-beta / biotin-H3K9me3 peptide binding | 390,000 compounds, 0.56% hits; also: nearly all actives have a fitted effect of over 70% in size
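Compound inhibition of the preformed complex between 50 nM HP1-beta and 50 nM biotinylated H3K9me3 peptide was read by AlphaScreen. Buffer was PBS pH 7.4 with 0.01% Tween-20. Incubations ran 30 min at room temperature, with 10 ug/mL donor/acceptor beads.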
BAZ2B block: qHTS Assay for Inhibitors of BAZ2B | Bromodomain adjacent to zinc finger domain protein 2B (Homo sapiens), Q9UIF8 | AlphaScreen BAZ2B-H3K14Ac peptide displacement | Potency, µM (series often up to 114 µM), usual class: inhibitors | 360,000 compounds, 4.4% hits | AID 504333, 2011; also: nearly all actives have a fitted effect of over 60% in size
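Inhibition is scored as reduced AlphaScreen emission. The BAZ2B/b-H3(5-23)K14Ac complex (50 nM each) in PBS pH 7.4, 0.01% Tween-20 meets compound (up to 110 uM) for 30 min at RT before bead addition.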
Sfp inh conf: Confirmation qHTS Assay for Inhibitors of Bacillus subtilis Sfp phosphopantetheinyl transferase (PPTase) | shares compounds with Sfp PPTase inh | Sfp PPTase enzymatic assay, qHTS titration | Potency, µM (doses to about 114 µM), usual class: inhibitors | 380 compounds, 79% hits | AID 2701, 2010
Sfp PPTase gel: Gel-Based Assay for Inhibitors of Bacillus subtilis Sfp phosphopantetheinyl transferase (PPTase) | purified Sfp, gel-based phosphopantetheinylation read-out | shares compounds with Sfp PPTase inh | Potency, µM, usual class: inhibitors | 210 compounds, 20% hits;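 active = potency below 100 µM; inconclusive = dose-dependent response but potency above 100 µM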;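 also: potency is an IC50 for inhibitors of Sfp transfer activity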
Large screens that a line does not name were inactive (follow-up assays come after a bar, where shown); ! = a repeat was not active. Unless noted, calls follow the shape of the dose curve; as a rule, active = well fitted curve in the direction sought with a large enough effect; inconclusive = small, poorly fitted or top-dose-only effect, or another doubt; inactive = no such curve, though single readings can be large; an effect the other way counts as inactive or inconclusive.

CCc1cccc(NC(=O)Cn2c(=O)n3nc(-c4cccc(F)c4)nc3c3ccccc32)c1	none (no result: L3MBTL1 inh, Sfp PPTase inh)
O=C(CNC(c1ccccc1)c1ccccc1)Nc1ccccc1-c1ccccc1	none
COC(c1ccccc1Br)C(C)/C=C/CCO (stereo not drawn)	none (no result: L3MBTL1 inh, G9a block, JMJD2A Tudor, HP1b chromo inh, BAZ2B block)
COCCN(CC(=O)NCc1ccc2c(c1)OCO2)C(=O)CCC(=O)Nc1nccs1	none
CCOc1ccc2[nH]c(=O)c(C(c3nnnn3Cc3ccco3)N3CCC(C)CC3)cc2c1 (stereo not drawn)	G9a block inconclusive, Sfp PPTase inh 3.55µM | Sfp inh conf 8.35µM
CC(C)C(C)NC(=O)CSc1nc2scc(-c3ccco3)c2c(=O)n1-c1ccccc1 (stereo not drawn)	Sfp PPTase inh 4.5µM (no result: L3MBTL1 inh) | Sfp inh conf 30µM | Sfp PPTase gel inconclusive
C/C=C/c1ccc(OCCCCn2cncn2)c(OC)c1	G9a block inconclusive, Sfp PPTase inh 1.12µM, JMJD2A Tudor 7.08µM, BAZ2B block 31.6µM (no result: L3MBTL1 inh) | Sfp inh conf inactive | Sfp PPTase gel inactive
O=c1cc(CN2CCN(S(=O)(=O)c3ccccc3)CC2)nc2ccc(Cl)cn12	none (no result: Sfp PPTase inh)
O=C(NCc1ccc2c(c1)CCN2C(=O)c1ccccc1)Nc1cccc(C(F)(F)F)c1	none (no result: L3MBTL1 inh, Sfp PPTase inh)
O=C(O)C(O)c1ccco1 (stereo not drawn)	L3MBTL1 inh 5.01µM, G9a block 11.2µM, Sfp PPTase inh 44.7µM, JMJD2A Tudor 22.4µM, HP1b chromo inh inconclusive, BAZ2B block 8.91µM | Sfp inh conf inconclusive | Sfp PPTase gel inactive
COc1ccc2[nH]c(=O)c(CN(Cc3ccccc3)Cc3nnnn3CC3CCCO3)cc2c1 (stereo not drawn)	none
O=C(CSC(=O)c1ccccc1)Nc1ccccc1F	HP1b chromo inh inconclusive (no result: G9a block, Sfp PPTase inh, BAZ2B block)
NCCc1c(-c2ccccc2)n(-c2ccccc2)c2ccccc12	L3MBTL1 inh inconclusive, G9a block 44.7µM, Sfp PPTase inh 15.8µM, JMJD2A Tudor 31.6µM, HP1b chromo inh inconclusive, BAZ2B block 22.4µM | Sfp inh conf 41.8µM | Sfp PPTase gel inactive
CC[C@H](C)[C@H](NC(=O)[C@H](C)NC(=O)CNC(=O)[C@H](CCCN=C(N)N)NC(=O)[C@H](C)NC(=O)[C@H](CC(C)C)NC(=O)[C@H](CCC(=O)O)NC(=O)[C@H](CC(C)C)NC(=O)[C@H](C)NC(=O)[C@@H](N)CCC(=O)O)C(=O)N[C@@H](Cc1ccccc1)C(=O)N[C@@H](CCC(N)=O)C(=O)N[C@@H](C)C(=O)O	none (no result: L3MBTL1 inh, G9a block, JMJD2A Tudor, HP1b chromo inh, BAZ2B block)
CCc1cccc(-n2nnc(-c3nc(-c4ccccc4Cl)no3)c2N)c1	none (no result: L3MBTL1 inh, Sfp PPTase inh)
CC(C)(C)Cc1nnc(NC(=O)CSc2ccccc2)s1	G9a block 4.47µM, Sfp PPTase inh 14.1µM, JMJD2A Tudor 56.2µM, HP1b chromo inh inconclusive, BAZ2B block inconclusive | Sfp inh conf 7.44µM
Cc1cccn2c(Nc3ccccc3)c(-c3ccc(N4CCOCC4)cc3)nc12	none (no result: L3MBTL1 inh, Sfp PPTase inh)
Cc1ccc(-c2cc(C(=O)N3CCN(c4ncccn4)CC3)c3cc(Br)ccc3n2)o1	G9a block inconclusive, Sfp PPTase inh 7.94µM, JMJD2A Tudor 35.5µM, HP1b chromo inh inconclusive, BAZ2B block inconclusive | Sfp inh conf 4.69µM
Cc1cc(C(=O)N2CCN(c3cccc(C)c3C)CC2)c2c(C)nn(-c3ccccc3)c2n1	none (no result: L3MBTL1 inh, Sfp PPTase inh)
CN=c1nc(-c2ccccc2)n(-c2ccccc2)s1	G9a block 1.12µM!, JMJD2A Tudor 22.4µM, HP1b chromo inh 7.08µM, BAZ2B block 8.91µM (no result: Sfp PPTase inh) | Sfp inh conf 0.835µM
CC(C)CN(CCNC(=O)c1cc(-c2ccc(Cl)s2)nc2ccccc12)CC(C)C	none (no result: L3MBTL1 inh, Sfp PPTase inh)
